{"source": "PubChem BioAssay (Tox21)", "note": "Where “and” joins values, the source holds several entries; their conditions need not be identical. Identical values can stand only once. Records with an inconclusive call do not appear. A call without a number means that no potency is given here. Some compounds were tested as several samples or in several runs, with calls that do not always agree. Calls of active or inactive are those of the source. Calls come from the whole dose curve. Potency is the fitted concentration of half-maximal effect."}
{"assay": "Nuclear factor erythroid 2-related factor 2/antioxidant responsive element (Nrf2/ARE) small molecule agonists: luciferase reporter gene qHTS assay in human keratinocytes (AID 1919969); note: nearly all actives have a fitted effect of over 35% in size", "details": "KeratinoSens HaCaT ARE-luciferase, luminescence, 24 h; series mostly up to 92.4 µM", "excerpt": "National Center for Advancing Translational Sciences [NCATS]\nDivision of Preclinical Innovation [DPI]\nU.S. Environmental Protection Agency [EPA]\nNational Institutes of Environmental Health Sciences [NIEHS]\nNational Toxicology Program [NTP]\nU.S. Food and Drug Administration [FDA]\nOxidative stress has been implicated in the pathogenesis of a variety of diseases ranging from cancer to neurodegeneration. The antioxidant response element (ARE) signaling pathway plays an important role in the amelioration of oxidative stress. The KeratinoSens (Givaudan, Switzerland) is an in vitro test method which quantifies luciferase induction as a measure of activation of Keap1-Nrf2-antioxidationt/electrophile response element (ARE) dependant pathway in HaCaT human keratinocytes stably transfected with a selectable plasmid. The KeratinoSens assay is a cell-based assay with a reporter cell line to detect potential skin sensitizers by their ability to induce the Nrf2/ARE-response. The activation of the report gene under culture conditions can be detected by ONE-Glo Luciferase Assay System (Promega, Madison, WI). This cell line has been used to screen the Tox21 10K compound library to identify agonists that induce oxidative stress. The cytotoxicity of the Tox21 compound library against the KS-ARE cell line was tested in parallel by measuring the cell viability using CellTiter- Fluor assay system (Promega, Madison, WI) in the same wells.\nHaCaT derived cell line KeratinoSens were dispensed at 1,500 cells/5uL/well in 1536-well white wall/solid bottom plates using a Multidrop Combi (ThermoFisher Scientific, Waltham, MA) dispenser. After the assay plates were incubated at 37 C/5% CO2 for 5 h, 23 nL of compounds dissolved in DMSO, positive controls or DMSO only was transferred to the assay plate by a pintool workstation (Kalypsys, San Diego, CA). The plates were incubated at 37 C/5% CO2 for 23 h, followed by addition of 1uL/well of CellTiter-Fluor reagent into the assay plates using a Flying Reagent Dispenser (Aurora Discovery, San Diego, CA) for cell viability readout that measures cytotoxicity. After 1 h incubation at 37 C/5% CO2 the fluorescence intensity was measured using a ViewLux (PerkinElmer, Shelton, CT) plate reader. Then 4uL/well of One-Glo were added using a Flying Reagent Dispenser. After the plates were incubated at room temperature for 30 min, the luminescence intensity in the assay plates was measured using ViewLux plate reader."}
{"smiles": "Brc1cc(Oc2cc(Br)c(Br)c(Br)c2Br)c(Br)c(Br)c1Br", "Potency": "68.9 µM (active) and inactive"}
{"smiles": "C[C@]12CC[C@@H]3c4ccc(O)cc4C[C@@H](CCCCCCCCCS(=O)CCCC(F)(F)C(F)(F)F)[C@H]3[C@@H]1CC[C@@H]2O", "note": "(stereo not given in full)", "Potency": "inactive"}
{"smiles": "CCCCCCCCCCCCS", "Potency": "inactive"}
{"smiles": "CCOC(N)=O", "Potency": "inactive"}
{"smiles": "OCC1CCCO1", "note": "(stereo not given)", "Potency": "inactive"}
{"smiles": "Cc1ccccc1C(OCCN(C)C)c1ccccc1", "note": "(stereo not given)", "Potency": "inactive"}
{"smiles": "CCCCC(CC)CO", "note": "(stereo not given)", "Potency": "inactive"}
{"smiles": "CCCCC1(COC(=O)CCC(=O)O)C(=O)N(c2ccccc2)N(c2ccccc2)C1=O", "Potency": "inactive"}
{"smiles": "C[C@]12CC[C@@H]3c4ccc(O)cc4CC[C@H]3[C@@H]1CC[C@H]2O", "Potency": "inactive"}
{"smiles": "Cc1ccc(C)c(S(=O)(=O)O)c1", "Potency": "inactive"}
{"smiles": "OC[C@]1(O)OC[C@@H](O)[C@H](O)[C@@H]1O", "Potency": "inactive"}
{"smiles": "CCCc1cc(=O)[nH]c(=S)[nH]1", "Potency": "inactive"}
{"smiles": "Cc1cc(CC(=O)O)n(C)c1C(=O)c1ccc(Cl)cc1", "Potency": "inactive"}
{"smiles": "CCCCCC1C(=O)CCC1CC(=O)OC", "note": "(stereo not given)", "Potency": "inactive"}
{"smiles": "NS(=O)(=O)c1cc(C(=O)O)c(NCc2ccco2)cc1Cl", "Potency": "inactive"}
{"smiles": "CCC(O)OCCCOC", "note": "(stereo not given)", "Potency": "inactive"}
{"smiles": "C=C(C)CC(C)(C)C", "Potency": "inactive"}
{"smiles": "CCCCC/C=C\\C/C=C\\CCCCCCCC(=O)O", "Potency": "60.1 µM (active) and 68.6 µM (active)"}
{"smiles": "CN(C)CCOC(=O)COc1ccc(Cl)cc1", "Potency": "inactive"}
{"smiles": "O=C(O)CCCCC(=O)O", "Potency": "inactive"}
{"smiles": "CC(=O)c1ccc(O)cc1", "Potency": "inactive"}
{"smiles": "COc1ccc(OC)cc1", "Potency": "inactive"}
{"smiles": "O=C1C(N(CO)C(=O)NCO)N(CO)C(=O)N1CO", "note": "(stereo not given)", "Potency": "inactive"}
{"smiles": "O=CCCCC=O", "Potency": "52.5 µM (active) and inactive"}
{"smiles": "Nc1ccc(Cl)cc1Cl", "Potency": "inactive"}
{"smiles": "O=C(O)c1[nH]n(-c2ccc(S(=O)(=O)O)cc2)c(=O)c1N=Nc1ccc(S(=O)(=O)O)cc1", "Potency": "inactive"}
{"smiles": "Cc1ncc[nH]1", "Potency": "inactive"}
{"smiles": "CCCCOCCOCCSC#N", "Potency": "inactive"}
{"smiles": "C[C@]12C=CC(=O)C=C1CC[C@@H]1[C@@H]2[C@@H](O)C[C@@]2(C)[C@H]1CC[C@]2(O)C(=O)CO", "Potency": "inactive"}
{"smiles": "O=C(CC(C(=O)OC1CCCCC1)S(=O)(=O)O)OC1CCCCC1", "note": "(stereo not given)", "Potency": "inactive"}
{"smiles": "C=CCCCCCCCCCC", "Potency": "inactive"}
{"smiles": "CCNc1cccc(C)c1", "Potency": "inactive"}
{"smiles": "C=CN1CCCC1=O", "Potency": "inactive"}
{"smiles": "CC1=CC(C)(C)Nc2ccccc21", "Potency": "inactive"}
{"smiles": "CC(C)(CO)COC(=O)C(C)(C)CO", "Potency": "inactive"}
{"smiles": "Cc1ccnc2c1NC(=O)c1cccnc1N2C1CC1", "Potency": "inactive"}
{"smiles": "COc1ccc(C(Cl)=C(c2ccc(OC)cc2)c2ccc(OC)cc2)cc1", "Potency": "inactive"}
{"smiles": "O=[N+]([O-])c1cccc(Cl)c1", "Potency": "inactive"}
{"smiles": "O=C(c1ccccc1)C(O)c1ccccc1", "note": "(stereo not given)", "Potency": "inactive"}
{"smiles": "C#CC1(O)CC[C@H]2[C@@H]3CCC4=CCCC[C@@H]4[C@H]3CC[C@@]21C", "note": "(stereo not given in full)", "Potency": "inactive"}
